From PubChem
HP1b binding inh: HTS for Inhibitors of HP1-beta Chromodomain Interactions with Methylated Histone Tails; Potency, µM (doses to about 114 µM), for inactives: at the highest dose activity change, negative = inhibition, usual class: inhibitors; Chromobox protein homolog 1 (Homo sapiens), P83916; 390,000 tested, 0.56% active; AlphaScreen HP1-beta / biotin-H3K9me3 peptide binding; also: nearly all actives have a fitted effect of over 70% in size
Target sequence (P83916 whole entry, looked up): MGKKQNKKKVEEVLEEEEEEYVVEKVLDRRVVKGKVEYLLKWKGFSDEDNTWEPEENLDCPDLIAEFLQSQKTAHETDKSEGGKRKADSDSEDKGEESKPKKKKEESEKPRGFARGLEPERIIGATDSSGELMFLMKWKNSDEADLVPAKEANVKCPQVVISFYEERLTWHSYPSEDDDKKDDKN
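HP1-beta protein (50 nM final) preincubated 30 min at room temperature with biotinylated H3(1-18)K9me3 peptide (50 nM) in PBS pH 7.4, 0.01% Tween-20, then compound added for 30 min. AlphaScreen streptavidin donor/nickel chelate acceptor beads (10 ug/mL final), 30 min dark, luminescence read.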
BAZ2B block: qHTS Assay for Inhibitors of BAZ2B; AlphaScreen BAZ2B-H3K14Ac peptide displacement; 360,000 tested, 4.4% active; AID 504333, 2011; Potency, µM (series often up to 114 µM), without a hit: top-dose activity change, negative = inhibition, usual class: inhibitors; also: % is scaled to controls: 0 for no effect and ±100 for the full control effect; nearly all actives have a fitted effect of over 60% in size
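Complex of BAZ2B and biotin-H3K14Ac (50 nM apiece) forms over 30 min at RT, then faces library compounds up to 110 uM for another 30 min; AlphaScreen beads added, 20 min dark incubation, luminescence read.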
JMJD2A Tudor inh: qHTS Assay for Inhibitors of JMJD2A-Tudor Domain. 390,000 tested, 4.4% active. Lysine-specific demethylase 4A (Homo sapiens), O75164. Potency, µM (highest dose often 114 µM), inactives show at the top dose activity change, negative = inhibition, usual class: inhibitors. AlphaScreen JMJD2A-Tudor / H3K4me3 peptide binding; also: % is scaled to controls: 0 for no effect and ±100 for the full control effect; nearly all actives have a fitted effect of over 50% in size
G9a inh: qHTS Assay for Inhibitors of Histone Lysine Methyltransferase G9a. Histone-lysine N-methyltransferase EHMT2 (Homo sapiens), Q96KQ7. G9a H3K9 monomethylation, AlphaScreen, 2 h. Potency, µM (titrated, usually from 102 µM), without a hit: top-dose activity, negative = inhibition, most hits filed as inhibitors. 350,000 tested, 8.8% active. AID 504332, 2011; also: % is scaled to controls: 0 for no effect and ±100 for the full control effect; nearly all actives have a fitted effect of over 75% in size
Target sequence (Q96KQ7 913-1193 limits assumed): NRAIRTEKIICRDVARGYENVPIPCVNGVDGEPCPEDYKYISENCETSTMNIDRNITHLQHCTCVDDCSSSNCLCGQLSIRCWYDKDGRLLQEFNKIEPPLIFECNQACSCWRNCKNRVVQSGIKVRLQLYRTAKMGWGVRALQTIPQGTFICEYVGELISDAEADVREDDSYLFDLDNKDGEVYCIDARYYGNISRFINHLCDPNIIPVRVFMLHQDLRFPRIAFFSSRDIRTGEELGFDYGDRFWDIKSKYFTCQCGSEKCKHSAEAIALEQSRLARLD
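AlphaScreen read-out: biotin-H3K9 peptide (500 nM) methylation by 20 nM enzyme with 20 uM SAM, 2 h at room temperature after 15 min compound preincubation; anti-monomethyl H3K9 antibody plus donor/acceptor beads, 10 min dark.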
GLS inhibitor: qHTS for Inhibitors of Glutaminase (GLS); Glutaminase kidney isoform, mitochondrial (Homo sapiens), O94925; GLS enzymatic activity, qHTS titration; Potency, µM (doses to about 45.5 µM), inactives show top-dose activity change, negative = inhibition, hits mostly inhibitors; 410,000 tested, 0.21% active; AID 624170, 2012; also: % is scaled to controls: 0 for no effect and ±100 for the full control effect
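Read-out is an Amplex red fluorescence increase coupled through glutamate oxidase and HRP, measured before and after 30 min room-temperature incubation. hKGA is in 45 mM KH2PO4 (pH 8.2) with 0.02% Tween-20; glutamine added as 1mM solution.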
* = called active by the depositor; ! = not confirmed by another sample; [ ] = dose if it differs, or a comment. In the library only some 10% were active in any assay of this set; here they are far more common. Calls follow the shape of the dose curve; as a rule, active = well fitted curve in the direction sought with a large enough effect; inconclusive = small, poorly fitted or top-dose-only effect, or another doubt; inactive = no such curve, though single readings can be large; an effect the other way counts as inactive or inconclusive. Potency is read from the fitted curve at half-maximal effect.

How did O=C1NC(=O)C(=Cc2ccc(Sc3ccccc3)o2)C(=O)N1 do in these assays?
HP1b binding inh: 3%; BAZ2B block: inconclusive; JMJD2A Tudor inh: inconclusive; G9a inh: -23%[12.7 µM]; GLS inhibitor: inconclusive

What do the screens show for `COc1ccc(CC(=O)Nc2ccc3c(C(F)(F)F)cc(=O)oc3c2)cc1OC`?
HP1b binding inh: 25%; BAZ2B block: -9%; JMJD2A Tudor inh: -8%; G9a inh: 17%; GLS inhibitor: -6%

What do the screens show for `CC1CCN(S(=O)(=O)c2ccc(NN=C(C#N)C#N)cc2)CC1`?
BAZ2B block: 45µM*; G9a inh: inconclusive

How did CC1(O)CCN2C(=O)CCc3cccc1c32 (centres undefined) do in these assays?
HP1b binding inh: 25%; BAZ2B block: -35%; JMJD2A Tudor inh: -10%; G9a inh: inconclusive; GLS inhibitor: 16%

Results for CC(=O)c1cccc(OCC(O)CN2CC=C(c3ccccc3)CC2)c1 (centres undefined) ?
HP1b binding inh: -35%; BAZ2B block: 71µM*; JMJD2A Tudor inh: 2.8µM*; G9a inh: inconclusive; GLS inhibitor: -19%

Results for Cc1ccccc1-n1nc(C)c2c1NC(=O)CSC2c1ccc(Cl)cc1 (centres undefined) ?
HP1b binding inh: -10%; BAZ2B block: inconclusive; JMJD2A Tudor inh: -30%; G9a inh: 13µM*; GLS inhibitor: 15%

Results for CN1C(=O)C(=Cc2ccc(Sc3ccccc3)o2)C(=O)N(C)C1=O ?
HP1b binding inh: 27%; BAZ2B block: -29%; JMJD2A Tudor inh: -4%; G9a inh: 8.9µM*; GLS inhibitor: 4.5µM*

What do the screens show for `O=C1Nc2cc(C(=O)N3CCC4(CC3)OCCO4)ccc2NC1CSCc1cccc(F)c1` (centres undefined)?
BAZ2B block: -22%; G9a inh: 7.1µM*

Results for CN1C(=O)C(=Cc2ccc(Sc3ccccc3)o2)C(=O)N(C)C1=S ?
HP1b binding inh: inconclusive; JMJD2A Tudor inh: 50µM*; GLS inhibitor: -12%

How did CCCc1c(C)nc(-c2ccc(C)cc2)nc1OC(=O)N(C)C do in these assays?
HP1b binding inh: 23%; BAZ2B block: 10%; JMJD2A Tudor inh: 8%; G9a inh: 2%[59 µM]; GLS inhibitor: 0%

How did COc1ccc(NC(=O)C2C3CCC(O3)C2C(=O)O)c(OC)c1 (centres undefined) do in these assays?
HP1b binding inh: 0%; BAZ2B block: -16%; JMJD2A Tudor inh: -36%; G9a inh: 10µM*; GLS inhibitor: 9%

What do the screens show for `CCN1C[C@]2(C)CC[C@H](O)[C@]34C1[C@H](C[C@H]23)[C@@]1(O)C[C@H](OC)[C@H]2C[C@@H]4[C@@H]1C2O` (some centres undefined)?
HP1b binding inh: 24%; BAZ2B block: 0%; JMJD2A Tudor inh: -1%; G9a inh: 6%[59 µM]; GLS inhibitor: 34%

How did O=C(CSC(=S)N1CCCC1)N/N=C/c1c(O)[nH]c(=S)[nH]c1=O do in these assays?
HP1b binding inh: 33%; JMJD2A Tudor inh: 56µM*; GLS inhibitor: 15%

Results for Cc1cccc(N/N=C/c2c(O)[nH]c(=S)[nH]c2=O)c1 ?
HP1b binding inh: 23%; JMJD2A Tudor inh: -24%; GLS inhibitor: 35%

What do the screens show for `Cc1cccc(OCC(O)CN2CC2)c1` (centres undefined)?
GLS inhibitor: -2%

What do the screens show for `COC(=O)CSC1=NN1c1cc(C)nc(N)n1`?
HP1b binding inh: 49%; BAZ2B block: 2%; JMJD2A Tudor inh: -9%; G9a inh: 50µM*; GLS inhibitor: 4%

Results for CN1C(=O)C(=Cc2cn(CC(=O)N3CCCCC3)c3ccccc23)C(=O)N(C)C1=O ?
HP1b binding inh: 2%; BAZ2B block: 0%; JMJD2A Tudor inh: -11%; G9a inh: inconclusive; GLS inhibitor: -5%

What do the screens show for `CCOc1ccc(-c2nc3ccc(-c4nc5ccc(N6CCN(C)CC6)cc5[nH]4)cc3[nH]2)cc1`?
G9a inh: 13µM*

How did CC12CC1(C)C(=O)N(c1cc(Cl)cc(Cl)c1)C2=O (centres undefined) do in these assays?
HP1b binding inh: 36%; JMJD2A Tudor inh: 13%; GLS inhibitor: 1%

Results for c1ccc2nc3ccccc3nc2c1 ?
HP1b binding inh: 41%; BAZ2B block: -3%; JMJD2A Tudor inh: -23%; G9a inh: 45µM*; GLS inhibitor: 7%

Results for C[C@@H]1O[C@H](C[N+](C)(C)C)CS1 ?
G9a inh: 2µM*

How did CC(=O)c1ccc(NC(=O)c2sc3nc4c(cc3c2N)N2CCC4CC2)cc1 do in these assays?
HP1b binding inh: 36%; BAZ2B block: -15%; JMJD2A Tudor inh: -3%; G9a inh: inconclusive; GLS inhibitor: 2%

What do the screens show for `CN1C(=O)C(=Cc2cn(CC(=O)N3CCCC3)c3ccccc23)C(=O)N(C)C1=O`?
HP1b binding inh: 5%; BAZ2B block: -21%; JMJD2A Tudor inh: -16%; G9a inh: 28µM*; GLS inhibitor: -7%

Results for CCC(C(=O)OCCOCCN(CC)CC)c1ccccc1 (centres undefined) ?
HP1b binding inh: 10%; BAZ2B block: -35%; JMJD2A Tudor inh: inconclusive; G9a inh: inconclusive; GLS inhibitor: 8%

How did COc1ccc(Cc2nccc3cc(OC)c(OC)cc23)cc1OC do in these assays?
HP1b binding inh: -4%; BAZ2B block: inconclusive; JMJD2A Tudor inh: -19%; G9a inh: 5.6µM*!; GLS inhibitor: -16%

What do the screens show for `N#Cc1ccccc1Cn1cc(C(=O)c2ccccc2F)c2ccccc21`?
HP1b binding inh: 39%; BAZ2B block: 0%; JMJD2A Tudor inh: -3%; G9a inh: 24%[59 µM]; GLS inhibitor: 4%

How did N#CC(C#N)=NNc1ccc(S(N)(=O)=O)cc1 do in these assays?
HP1b binding inh: 35µM*; BAZ2B block: inconclusive; JMJD2A Tudor inh: -19%[11.4 µM]; G9a inh: -1%[12.7 µM]; GLS inhibitor: 56%

What do the screens show for `OCC1(CO)COC(c2cccnc2)N1` (centres undefined)?
HP1b binding inh: 28%; BAZ2B block: 7%; JMJD2A Tudor inh: -12%; G9a inh: 10%; GLS inhibitor: 3%

How did COCCn1c(O)c(/C=N/NC(=O)CSC(=S)N2CCCC2)c(=O)[nH]c1=S do in these assays?
HP1b binding inh: 37%; BAZ2B block: -1%; JMJD2A Tudor inh: 89µM*; G9a inh: -23%[59 µM]; GLS inhibitor: 18%

Results for C[C@]12CC[C@H](O)C[C@H]1CC[C@@H]1[C@@H]2CC[C@]2(C)[C@@H](C3=CC(=O)OC3)CC[C@]12O ?
HP1b binding inh: 62%; BAZ2B block: 2%; JMJD2A Tudor inh: 1%; G9a inh: inconclusive; GLS inhibitor: 1%
